{
  "source": "paper PMC4336329",
  "about": "(PLoS ONE, 2015)",
  "note": "Screen size: about 310,000 compounds; about 14,000 (4.5%) showed an effect of 50% or more. The effect is printed as a negative number. The sample as a whole holds a higher share of strong results than the screen did.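 Further: peak tail current of the secondary pulse compared with the same well before compound.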",
  "data": [
    {"target": "human ether-à-go-go-related gene (hERG) potassium channel (human, UniProt Q12809)", "sequence (Q12809 whole entry, looked up)": "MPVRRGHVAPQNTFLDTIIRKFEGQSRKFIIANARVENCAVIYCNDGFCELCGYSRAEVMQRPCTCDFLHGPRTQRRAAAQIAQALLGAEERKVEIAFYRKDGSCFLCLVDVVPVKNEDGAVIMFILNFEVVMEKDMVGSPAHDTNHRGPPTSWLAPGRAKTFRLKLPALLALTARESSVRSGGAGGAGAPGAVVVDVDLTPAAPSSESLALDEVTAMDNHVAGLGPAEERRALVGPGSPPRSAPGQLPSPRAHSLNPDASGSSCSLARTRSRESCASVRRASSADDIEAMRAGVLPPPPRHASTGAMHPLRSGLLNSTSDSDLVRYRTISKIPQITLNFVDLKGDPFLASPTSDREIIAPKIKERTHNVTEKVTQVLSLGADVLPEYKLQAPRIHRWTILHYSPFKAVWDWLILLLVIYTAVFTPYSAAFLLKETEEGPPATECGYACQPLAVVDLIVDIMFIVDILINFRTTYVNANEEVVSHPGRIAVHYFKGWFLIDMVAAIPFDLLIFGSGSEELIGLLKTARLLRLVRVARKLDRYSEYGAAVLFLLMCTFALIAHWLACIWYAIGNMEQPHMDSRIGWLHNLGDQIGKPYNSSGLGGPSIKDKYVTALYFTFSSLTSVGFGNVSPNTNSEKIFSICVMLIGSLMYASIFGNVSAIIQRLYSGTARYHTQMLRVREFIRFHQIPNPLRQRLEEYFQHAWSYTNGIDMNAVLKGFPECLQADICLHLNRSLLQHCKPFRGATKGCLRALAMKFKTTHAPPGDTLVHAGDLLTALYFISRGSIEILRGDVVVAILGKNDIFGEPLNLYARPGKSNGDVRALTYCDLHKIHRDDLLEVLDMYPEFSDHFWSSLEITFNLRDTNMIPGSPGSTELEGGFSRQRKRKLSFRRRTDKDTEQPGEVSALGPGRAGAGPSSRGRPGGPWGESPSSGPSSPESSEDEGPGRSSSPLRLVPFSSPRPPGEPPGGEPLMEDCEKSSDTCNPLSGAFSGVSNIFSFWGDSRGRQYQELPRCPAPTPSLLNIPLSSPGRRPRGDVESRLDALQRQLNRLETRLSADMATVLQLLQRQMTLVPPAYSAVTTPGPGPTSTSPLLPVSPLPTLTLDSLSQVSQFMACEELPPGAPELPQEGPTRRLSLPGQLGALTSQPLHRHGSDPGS", "test": "primary screen, population patch clamp on CHO cells stably expressing hERG; higher = less effect of the substance", "units": {"hERG current change (%, negative = inhibition) at 10uM": "%"}, "values": [
      {"smiles": "O=C(O)CSc1nnc(COc2cccc3ccccc23)n1Cc1ccccc1", "hERG current change (%, negative = inhibition) at 10uM": 21.3},
      {"smiles": "CC(Oc1ccccc1F)C(=O)NC1CCS(=O)(=O)C1", "note": "(stereo not shown)", "hERG current change (%, negative = inhibition) at 10uM": 11},
      {"smiles": "Cc1c(C)c2ccc(OS(C)(=O)=O)cc2oc1=O", "hERG current change (%, negative = inhibition) at 10uM": -58.4},
      {"smiles": "Cc1ccc(Cl)cc1N1CCN(C(=O)C2CCN(c3nnc(-n4cccc4)s3)CC2)CC1", "hERG current change (%, negative = inhibition) at 10uM": -16.4},
      {"smiles": "c1ccc(-c2ccc(-c3ccncn3)cc2)cc1", "hERG current change (%, negative = inhibition) at 10uM": 23.6},
      {"smiles": "CCOc1ncccc1C(=O)NCCCSc1ccccc1", "hERG current change (%, negative = inhibition) at 10uM": -35.9},
      {"smiles": "O=C(O)/C=C/c1cnc2ccccc2n1", "hERG current change (%, negative = inhibition) at 10uM": 16.6},
      {"smiles": "O=C(NC1CCCCC1)c1ccc(CNc2ccccc2)o1", "hERG current change (%, negative = inhibition) at 10uM": -9.19},
      {"smiles": "Fc1ccccc1N1CC(c2ccccc2)C(c2cccs2)=N1", "note": "(stereo not shown)", "hERG current change (%, negative = inhibition) at 10uM": 9.56},
      {"smiles": "O=C(NCc1ccccc1)C1=C[C@@H](c2csc3ccccc23)C[C@@H](OCCCCO)O1", "hERG current change (%, negative = inhibition) at 10uM": -69},
      {"smiles": "COc1ccc(CN2CCN(CCC(C)C)C(CCO)C2)cc1Cn1cncn1", "note": "(stereo not shown)", "hERG current change (%, negative = inhibition) at 10uM": 1.78},
      {"smiles": "O=C(COc1ccc(S(=O)(=O)N2CCOCC2)cc1)N1CCc2ccccc2C1", "hERG current change (%, negative = inhibition) at 10uM": -55.9},
      {"smiles": "CCN(CC)S(=O)(=O)c1ccc(NC(=O)COC(=O)c2ccc(NC(=O)CC#N)cc2)cc1", "hERG current change (%, negative = inhibition) at 10uM": 20.5},
      {"smiles": "OCC1(CCOc2ccccc2)CCN(Cc2cn[nH]c2-c2ccc(F)cc2)CC1", "hERG current change (%, negative = inhibition) at 10uM": -71.6},
      {"smiles": "CCC/C(=N\\NC(=O)C1CC1)c1ccc(Br)cc1", "hERG current change (%, negative = inhibition) at 10uM": 11.9},
      {"smiles": "O=C(O)/C=C1\\NC(=O)c2ccccc21", "hERG current change (%, negative = inhibition) at 10uM": 17},
      {"smiles": "Cc1nn(Cc2ccccc2)c(C)c1NC(=O)c1cccs1", "hERG current change (%, negative = inhibition) at 10uM": 14},
      {"smiles": "CCc1cc(C(=O)NNC(=S)Nc2cccc(C)c2)cs1", "hERG current change (%, negative = inhibition) at 10uM": 3.09},
      {"smiles": "COc1ccc(NC(C)=O)cc1NC(=O)c1ccc(Cl)cc1", "hERG current change (%, negative = inhibition) at 10uM": -18.2},
      {"smiles": "COC(=O)c1cn(NC(=O)c2ccc([N+](=O)[O-])cc2Cl)c(=O)c2ccccc12", "hERG current change (%, negative = inhibition) at 10uM": -5.68},
      {"smiles": "CCN(c1ccccc1)S(=O)(=O)c1ccc(C(=O)Nc2ccccn2)cc1", "hERG current change (%, negative = inhibition) at 10uM": -8.37},
      {"smiles": "CCOCCn1c(=O)c2c(nc3n2CC(C)CN3Cc2ccccc2)n(C)c1=O", "note": "(stereo not shown)", "hERG current change (%, negative = inhibition) at 10uM": -49.5}
    ]}
  ]
}
